Reference: PubChem BioAssay AID1159580 (chemical genetic matrix, 2015)
Values joined by “and” are separate entries in the source; they are usually repeats but may differ in a detail not shown here. Equal entries are not always repeated. The campaign covered roughly 5,500 compounds. About 2,000 (36%) were called active. About 18% were inconclusive and are not listed. No stated cut-off is given here; in the data, active means normalized growth mostly below about 0.91 (no sharp cut-off); inconclusive means no clear call, values can overlap the other calls; inactive means mostly above about 0.92. This is one part of the list.

Assay: chemical genetic growth profiling, strain panel (AID 1159580);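 further: tested at 20 µM; growth read once vehicle control cultures reached saturation at 30 °C; 1 = growth at the plate median or of vehicle wells; lower values mean less growth of the strain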
Details: S. cerevisiae deletion strains, growth OD

Measured: normalized growth

CC(CN(C)C)CN1c2ccccc2Sc2ccccc21 (configuration not stated)
inactive: locus YAL013W, strain DEP1, hits give low values 0.993 | locus YAL021C, strain ccr4, hits give low values 0.99 | locus YAL026C, strain drs2, hits give low values 0.951 | locus YAL030W, strain snc1, hits give low values 1.02 | locus YBL061C, strain skt5, hits give low values 1.02 | locus YBR009C, strain hhf1, hits give low values 1.02 | locus YBR023C, strain chs3, hits give low values 1.02 | locus YBR171W, strain sec66, hits give low values 1.04 | locus YBR229C, strain ROT2, hits give low values 0.992 | locus YBR231C, strain swc5, hits give low values 1.03 | locus YBR279W, strain paf1, hits give low values 1.02 | locus YCL011C, strain gbp2, hits give low values 1.02 | locus YCL016C, strain dcc1, hits give low values 1.01 | locus YCL029C, strain bik1, hits give low values 0.989 | locus YCL061C, strain MRC1, hits give low values 1.02 | locus YCL069W, strain vba3, hits give low values 1.02 | locus YCR088W, strain abp1, hits give low values 1.02 | locus YDL005C, strain med2, hits give low values 1.02 | locus YDL035C, strain GPR1, hits give low values 0.985 | locus YDL040C, strain nat1, hits give low values 1.01 | locus YDL074C, strain BRE1, hits give low values 0.933 | locus YDL101C, strain DUN1, hits give low values 0.985 | locus YDL134C, strain PPH21, hits give low values 0.979 | locus YDL185W, strain tfp1, hits give low values 0.974 | locus YDL192W, strain arf1, hits give low values 0.998 | locus YDR001C, strain nth1, hits give low values 1.01 | locus YDR069C, strain doa4, hits give low values 1.01 | locus YDR101C, strain arx1, hits give low values 0.988 | locus YDR150W, strain NUM1, hits give low values 1.01 | locus YDR159W, strain sac3, hits give low values 1.03 | locus YDR162C, strain NBP2, hits give low values 0.991 | locus YDR195W, strain ref2 1.13 | locus YDR297W, strain sur2, hits give low values 1.01 | locus YDR318W, strain mcm21, hits give low values 0.974 | locus YDR334W, strain swr1, hits give low values 1.02 | locus YDR335W, strain msn5, hits give low values 1.02 | locus YDR388W, hits give low values 0.966 | locus YDR392W, strain spt3, hits give low values 1.07 | locus YDR502C, strain sam2, hits give low values 0.99 | locus YEL003W, strain gim4, hits give low values 0.988 | locus YEL037C, strain rad23, hits give low values 1.01 | locus YEL061C, strain CIN8 (second series), hits give low values 1.02 | locus YEL061C, strain CIN8, hits give low values 0.994 | locus YER015W, strain faa2, hits give low values 1.03 | locus YER016W, strain bim1, hits give low values 1.02 | locus YER110C, hits give low values 0.999 | locus YER111C, strain swi4, hits give low values 1.03 | locus YER155C, strain BEM2 (second series), hits give low values 1.04 | locus YER155C, strain BEM2, hits give low values 0.99 | locus YER167W, strain BCK2, hits give low values 0.997 | locus YFR010W, strain ubp6, hits give low values 0.985 | locus YGL078C, strain dbp3, hits give low values 0.986 | locus YGL086W, strain mad1, hits give low values 0.991 | locus YGL167C, strain pmr1, hits give low values 1.03 | locus YGL173C, strain kem1, hits give low values 1.03 | locus YGL227W, strain vid30, hits give low values 1.02 | locus YGL240W, strain doc1, hits give low values 1.03 | locus YGL248W, strain PDE1, hits give low values 0.995 | locus YGL253W, strain hxk2, hits give low values 1.02 | locus YGR078C, strain PAC10, hits give low values 0.958 | locus YGR135W, strain pre9, hits give low values 0.944 | locus YGR229C, strain SMI1, hits give low values 0.911 | locus YGR252W, strain gcn5, hits give low values 0.917 | locus YHR013C, strain ard1, hits give low values 1.04 | locus YHR027C, strain rpn1, hits give low values 1.05 | locus YHR030C, strain SLT2, hits give low values 0.983 and 1 | locus YHR079C, strain IRE1 (second series), hits give low values 0.985 | locus YHR079C, strain IRE1, hits give low values 0.993 | locus YHR094C, strain hxt1, hits give low values 0.993 | locus YHR129C, strain ARP1, hits give low values 0.989 | locus YHR142W, strain chs7, hits give low values 1.01 | locus YHR200W, strain rpn10, hits give low values 0.988 | locus YIL066C, strain RNR3, hits give low values 0.972 | locus YIL073C, strain SPO22, hits give low values 0.991 | locus YIL125W, strain kgd1, hits give low values 0.996 | locus YIR030C, strain dcg1, hits give low values 0.989 | locus YJL092W, strain hpr5, hits give low values 1.01 | locus YJL095W, strain BCK1 (second series), hits give low values 1.01 | locus YJL095W, strain BCK1, hits give low values 0.861 and 1 | locus YJL115W, strain asf1, hits give low values 1.01 | locus YJL129C, strain trk1, hits give low values 1.11 | locus YJL134W, strain LCB3, hits give low values 0.992 | locus YJL154C, strain vps35, hits give low values 1.02 | locus YJL164C, strain tpk1, hits give low values 1.02 | locus YJL166W, strain qcr8, hits give low values 1.02 | locus YJL168C, strain set2, hits give low values 0.993 | locus YJL187C, strain SWE1 (second series), hits give low values 0.957 | locus YJL187C, strain SWE1, hits give low values 1.01 | locus YJR043C, strain POL32, hits give low values 1.02 | locus YJR066W, strain TOR1, hits give low values 0.937
active: locus YBR021W, strain FUR4, hits give low values 0.818 | locus YDR137W, strain rgp1, hits give low values 1.22 [resistant]
